Screen size: about 5,500 compounds; about 2,000 (36%) were called active. About 18% were inconclusive and are not listed. Cut-off read from the data, not from the text of the source: active = normalized growth mostly below about 0.91 (no sharp cut-off); inconclusive = no clear call, values can overlap the other calls; inactive = mostly above about 0.92. Some of the results follow.
Assay: chemical genetic growth profiling, strain panel (AID 1159580);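 note: tested at 20 µM; growth read once vehicle control cultures reached saturation at 30 °C; 1 = growth at the plate median or of vehicle wells; lower values mean less growth of the strain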
Settings: growth OD
[1] = S. cerevisiae deletion strains, locus YAL013W, strain DEP1, stronger effect = lower value
[2] = S. cerevisiae deletion strains, locus YBR229C, strain ROT2, stronger effect = lower value
[3] = S. cerevisiae deletion strains, locus YDL101C, strain DUN1, stronger effect = lower value
[4] = S. cerevisiae deletion strains, locus YDR150W, strain NUM1, stronger effect = lower value
[5] = S. cerevisiae deletion strains, locus YEL061C, strain CIN8, stronger effect = lower value
[6] = S. cerevisiae deletion strains, locus YGR078C, strain PAC10, stronger effect = lower value
[7] = S. cerevisiae deletion strains, locus YHR030C, strain SLT2, stronger effect = lower value
[8] = S. cerevisiae deletion strains, locus YHR087W, strain rtc3, stronger effect = lower value
[9] = S. cerevisiae deletion strains, locus YJR043C, strain POL32, stronger effect = lower value
[10] = S. cerevisiae deletion strains, locus YJR075W, strain HOC1, stronger effect = lower value
[11] = S. cerevisiae deletion strains, locus YKL190W, strain CNB1, stronger effect = lower value
[12] = S. cerevisiae deletion strains, locus YLR039C, strain RIC1, stronger effect = lower value
[13] = S. cerevisiae deletion strains, locus YLR058C, strain SHM2 (second series), stronger effect = lower value
[14] = S. cerevisiae deletion strains, locus YLR085C, strain ARP6, stronger effect = lower value
[15] = S. cerevisiae deletion strains, locus YLR262C, strain YPT6, stronger effect = lower value
[16] = S. cerevisiae deletion strains, locus YML094W, strain GIM5, stronger effect = lower value
[17] = S. cerevisiae deletion strains, locus YMR219W, strain ESC1, stronger effect = lower value
[18] = S. cerevisiae deletion strains, locus YMR263W, strain SAP30, stronger effect = lower value
[19] = S. cerevisiae deletion strains, locus YMR307W, strain GAS1, stronger effect = lower value
[20] = S. cerevisiae deletion strains, locus YNL153C, strain GIM3, stronger effect = lower value
[21] = S. cerevisiae deletion strains, locus YNL298W, strain CLA4 (second series), stronger effect = lower value
[22] = S. cerevisiae deletion strains, locus YNL322C, strain KRE1, stronger effect = lower value
[23] = S. cerevisiae deletion strains, locus YNR030W, strain Alg12, stronger effect = lower value
[24] = S. cerevisiae deletion strains, locus YOL006C, strain TOP1, stronger effect = lower value
[25] = S. cerevisiae deletion strains, locus YPL055C, strain LGE1, stronger effect = lower value
[26] = S. cerevisiae deletion strains, locus YPL241C, strain CIN2, stronger effect = lower value
[27] = S. cerevisiae deletion strains, locus YPR135W, strain CTF4, stronger effect = lower value
[28] = S. cerevisiae strains, strain wild type, stronger effect = lower value
[29] = S. cerevisiae deletion strains, locus YCL061C, strain MRC1, stronger effect = lower value
[30] = S. cerevisiae deletion strains, locus YDL134C, strain PPH21, stronger effect = lower value
[31] = S. cerevisiae deletion strains, locus YJL187C, strain SWE1, stronger effect = lower value

Measured: normalized growth

CCSc1ncccc1C(=O)N[C@@H](CCSC)C(=O)OC
inactive: [1] 0.994 | [2] 0.996 | [3] 0.98 | [4] 0.906 | [5] 1.02 | [6] 0.993 | S. cerevisiae deletion strains, locus YGR229C, strain SMI1, stronger effect = lower value 1 | [7] 0.979 | [8] 1 | [9] 0.98 | [10] 1.01 | [11] 1.01 | [12] 1 | [13] 1.01 | [14] 1.04 | [15] 1.02 | [16] 1.03 | [17] 1.01 | [18] 1.01 | [19] 1.02 | [20] 0.999 | [21] 1.01 | [22] 1.01 | [23] 0.997 | [24] 1 | [25] 1.09 | [26] 1.01 | [27] 0.91 | [28] 1

Cc1ccc(SC(=O)c2cccnc2Oc2ccccc2)cc1
inactive: [1] 0.972 | [2] 0.988 | [29] 0.989 | [3] 1.03 | [30] 0.983 | [4] 1.02 | [5] 0.965 | [6] 0.992 | [7] 0.815 | [8] 0.953 | [31] 0.98 | [9] 0.992 | [10] 0.985 | [13] 0.992 | [14] 0.818 | [16] 0.949 | [17] 0.993 | [18] 0.984 | [20] 0.982 | [21] 0.925 | [22] 0.983 | [23] 0.91 | [25] 0.939 | [26] 0.94 | [27] 0.723 | [28] 0.952
active: [12] 0.723 | [15] 0.679

Cc1ccc(Sc2ncccc2C(=O)NCC(=O)O)cc1
inactive: [1] 1.03 | [2] 1.02 | [3] 1.04 | [30] 0.999 | [4] 1.03 | [5] 1.01 | [6] 1.04 | [7] 1.06 | [8] 0.994 | [9] 0.962 | [10] 1.02 | [12] 1 | [13] 1.02 | [14] 1.02 | [15] 1.01 | [16] 0.992 | [17] 1.01 | [18] 1.02 | [20] 1.03 | [21] 1.02 | [22] 1.01 | [23] 1.02 | [24] 1.04 | [25] 1.01 | [26] 0.996 | [27] 1.08

Cc1ccc(Sc2ncccc2NS(=O)(=O)c2ccc(Cl)cc2)cc1
active: [7] 0.839 | S. cerevisiae deletion strains, locus YLR113W, strain HOG1, stronger effect = lower value 0.809 | S. cerevisiae deletion strains, locus YPL256C, strain CLN2, stronger effect = lower value 0.827
inactive: S. cerevisiae deletion strains, locus YAR019C, strain CDC15, stronger effect = lower value 0.933 | S. cerevisiae deletion strains, locus YBL105C, strain PKC1, stronger effect = lower value 0.924 | S. cerevisiae deletion strains, locus YBR135W, strain CKS1, stronger effect = lower value 0.935 | S. cerevisiae deletion strains, locus YBR136W, strain MEC1, stronger effect = lower value 0.922 | S. cerevisiae deletion strains, locus YBR160W, strain CDC28, stronger effect = lower value 0.934 | S. cerevisiae deletion strains, locus YDL017W, strain CDC7, stronger effect = lower value 0.937 | S. cerevisiae deletion strains, locus YDL028C, strain MPS1, stronger effect = lower value 0.932 | [3] 0.947 | S. cerevisiae deletion strains, locus YDL108W, strain KIN28, stronger effect = lower value 0.919 | S. cerevisiae deletion strains, locus YDL132W, strain cdc53, stronger effect = lower value 0.932 | S. cerevisiae deletion strains, locus YDL214C, strain PRR2, stronger effect = lower value 0.852 | S. cerevisiae deletion strains, locus YDR052C, strain DBF4, stronger effect = lower value 0.952 | S. cerevisiae deletion strains, locus YDR054C, strain cdc34, stronger effect = lower value 0.922 | S. cerevisiae deletion strains, locus YDR226W, strain ADK1, stronger effect = lower value 0.938 | S. cerevisiae deletion strains, locus YDR477W, strain SNF1, stronger effect = lower value 0.881 | S. cerevisiae deletion strains, locus YER123W, strain YCK3, stronger effect = lower value 0.823 | S. cerevisiae deletion strains, locus YER133W, strain GLC7, stronger effect = lower value 0.855 | S. cerevisiae deletion strains, locus YFL009W, strain cdc4, stronger effect = lower value 0.935 | S. cerevisiae deletion strains, locus YFL029C, strain CAK1, stronger effect = lower value 0.931 | S. cerevisiae deletion strains, locus YFR003C, strain YPI1, stronger effect = lower value 0.929 | S. cerevisiae deletion strains, locus YFR019W, strain FAB1, stronger effect = lower value 0.923 | S. cerevisiae deletion strains, locus YFR028C, strain CDC14, stronger effect = lower value 0.926 | S. cerevisiae deletion strains, locus YGR040W, strain KSS1, stronger effect = lower value 0.858 | S. cerevisiae deletion strains, locus YGR052W, strain FMP48, stronger effect = lower value 0.907 | S. cerevisiae deletion strains, locus YGR092W, strain DBF2, stronger effect = lower value 0.826 | S. cerevisiae deletion strains, locus YHR079C, strain IRE1, stronger effect = lower value 0.87 | S. cerevisiae deletion strains, locus YHR082C, strain KSP1, stronger effect = lower value 0.845 | S. cerevisiae deletion strains, locus YHR205W, strain SCH9, stronger effect = lower value 0.852 | S. cerevisiae deletion strains, locus YIL147C, strain SLN1, stronger effect = lower value 0.917 | S. cerevisiae deletion strains, locus YJL095W, strain BCK1, stronger effect = lower value 0.909 | S. cerevisiae deletion strains, locus YJL128C, strain PBS2, stronger effect = lower value 0.88 | S. cerevisiae deletion strains, locus YJL157C, strain FAR1, stronger effect = lower value 0.856 | S. cerevisiae deletion strains, locus YJR016C, strain ILV3, stronger effect = lower value 0.919 | S. cerevisiae deletion strains, locus YJR066W, strain TOR1 (second series), stronger effect = lower value 0.851 | S. cerevisiae deletion strains, locus YJR066W, strain TOR1, stronger effect = lower value 0.882 | S. cerevisiae deletion strains, locus YKL048C, strain ELM1, stronger effect = lower value 0.888 | S. cerevisiae deletion strains, locus YKL067W, strain YNK1, stronger effect = lower value 0.894 | S. cerevisiae deletion strains, locus YKL101W, strain HSL1, stronger effect = lower value 0.884 | S. cerevisiae deletion strains, locus YKL193C, strain SDS22, stronger effect = lower value 0.932 | S. cerevisiae deletion strains, locus YKL203C, strain TOR2, stronger effect = lower value 0.928 | S. cerevisiae deletion strains, locus YLR133W, strain CKI1, stronger effect = lower value 0.894 | S. cerevisiae deletion strains, locus YLR403W, strain SFP1, stronger effect = lower value 0.861 | S. cerevisiae deletion strains, locus YML070W, strain DAK1, stronger effect = lower value 0.849 | S. cerevisiae deletion strains, locus YMR001C, strain CDC5, stronger effect = lower value 0.928 | S. cerevisiae deletion strains, locus YMR205C, strain PFK2 (second series), stronger effect = lower value 0.888 | S. cerevisiae deletion strains, locus YMR277W, strain FCP1, stronger effect = lower value 0.934 | S. cerevisiae deletion strains, locus YNL006W, strain LST8, stronger effect = lower value 0.947 | S. cerevisiae deletion strains, locus YNL020C, strain ARK1, stronger effect = lower value 0.879 | S. cerevisiae deletion strains, locus YNL161W, strain CBK1, stronger effect = lower value 0.929 | S. cerevisiae deletion strains, locus YNL183C, strain NPR1, stronger effect = lower value 0.897 | S. cerevisiae deletion strains, locus YNL207W, strain RIO2, stronger effect = lower value 0.924 | S. cerevisiae deletion strains, locus YNL222W, strain SSU72, stronger effect = lower value 0.933 | S. cerevisiae deletion strains, locus YNL307C, strain MCK1 (second series), stronger effect = lower value 0.885 | S. cerevisiae deletion strains, locus YOL078W, strain AVO1, stronger effect = lower value 0.94 | S. cerevisiae deletion strains, locus YOL136C, strain PFK27, stronger effect = lower value 0.854 | S. cerevisiae deletion strains, locus YOR061W, strain CKA2, stronger effect = lower value 0.85 | S. cerevisiae deletion strains, locus YOR119C, strain RIO1, stronger effect = lower value 0.912 | S. cerevisiae deletion strains, locus YOR231W, strain MKK1, stronger effect = lower value 0.891 | S. cerevisiae deletion strains, locus YOR329C, strain SCD5, stronger effect = lower value 0.929 | S. cerevisiae deletion strains, locus YPL031C, strain PHO85, stronger effect = lower value 0.866 | S. cerevisiae deletion strains, locus YPL153C, strain RAD53, stronger effect = lower value 0.863 | S. cerevisiae deletion strains, locus YPL204W, strain HRR25, stronger effect = lower value 0.884 | S. cerevisiae deletion strains, locus YPL209C, strain IPL1, stronger effect = lower value 0.934 | S. cerevisiae deletion strains, locus YPR025C, strain CCL1, stronger effect = lower value 0.933 | S. cerevisiae deletion strains, locus YPR106W, strain ISR1, stronger effect = lower value 0.925 | S. cerevisiae deletion strains, locus YPR111W, strain DBF20, stronger effect = lower value 0.924 | S. cerevisiae deletion strains, strain NNK1, stronger effect = lower value 0.92 | S. cerevisiae deletion strains, strain TSCII, stronger effect = lower value 0.928

NNC(=O)c1cccnc1Oc1ccccc1
inactive: [1] 1.01 | [2] 0.998 | [3] 1.03 | [4] 1.04 | [5] 1.02 | [6] 1.02 | [7] 1.11 | [8] 1.02 | [9] 1.01 | [10] 1.03 | [11] 1.02 | [12] 1.12 | [13] 1 | [14] 1.12 | [15] 1.01 | [16] 1.03 | [17] 1.02 | [18] 1.02 | [20] 1.01 | [21] 1.08 | [22] 1.01 | [23] 1.03 | [25] 1.02 | [26] 1.04 | [27] 1.14

COC(=O)c1cccnc1Sc1ccc(C)cc1
active: [7] 0.432 | [14] 0.666 | [24] 0.684 | [26] 0.769 | [27] 0.61
inactive: [1] 0.947 | [2] 0.97 | [29] 0.968 | [3] 0.991 | [30] 0.958 | [4] 0.904 | [5] 0.956 | [6] 0.954 | [8] 0.974 | [31] 0.967 | [9] 0.95 | [10] 0.989 | [12] 0.913 | [13] 0.966 | [15] 0.961 | [16] 0.97 | [17] 0.958 | [18] 0.962 | [19] 0.686 | S. cerevisiae deletion strains, locus YNL128W, strain TEP1, stronger effect = lower value 0.98 | [20] 0.991 | [21] 0.917 | [22] 0.965 | [23] 0.928 | [25] 0.812 | [28] 0.965
